The values below come from PubChem BioAssay (Tox21).

The source made the active and inactive calls. The call rests on the fitted dose curve; in most records, active means well fitted activation curve with a large enough effect in the repeat runs; inconclusive means weak or mixed curves; inactive means flat fitted curve, though single readings scatter.
On the % scale 0 is the no-effect control and ±100 the full control effect; potency means the concentration at half of the fitted maximal effect.

Sequence of KiSS-1 receptor (Homo sapiens) (Q969F8 whole entry, looked up): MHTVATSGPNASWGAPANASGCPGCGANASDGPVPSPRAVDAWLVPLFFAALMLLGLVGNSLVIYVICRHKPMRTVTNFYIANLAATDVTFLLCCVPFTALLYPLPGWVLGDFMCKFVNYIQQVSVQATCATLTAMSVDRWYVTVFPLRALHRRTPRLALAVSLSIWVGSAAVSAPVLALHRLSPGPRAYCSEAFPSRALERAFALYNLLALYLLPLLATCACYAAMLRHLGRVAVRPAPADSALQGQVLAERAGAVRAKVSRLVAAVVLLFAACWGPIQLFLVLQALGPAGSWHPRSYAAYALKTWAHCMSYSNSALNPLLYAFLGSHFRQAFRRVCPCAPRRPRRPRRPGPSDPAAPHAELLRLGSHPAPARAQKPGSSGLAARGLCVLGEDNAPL

The test addresses KiSS-1 receptor (Homo sapiens) (UniProt Q969F8). The experiment in a line: Human kisspeptin (KISS1R) small molecule agonists, calcium flux assay in KISS1R-HEK293 cells (AID 1920064). The note with it: KISS1R-HEK293, calcium flux fluorescence, agonist; series mostly up to 76.8 µM; activation: at the top concentration. The source says:
National Center for Advancing Translational Sciences [NCATS]
Division of Preclinical Innovation [DPI]
U.S. Environmental Protection Agency [EPA]
National Institutes of Environmental Health Sciences [NIEHS]
National Toxicology Program [NTP]
U.S. Food and Drug Administration [FDA]
Kisspeptin and its receptor KISS1R play key roles in mammalian reproduction due to their involvement in the onset of puberty and control of the hypothalamic-pituitary-gonadal axis such as regulates GnRH release from the hypothalamus. The kisspeptin/KISS1R system also plays a direct role in peripheral organs (including the ovary, testis, uterus, and placenta) and is implicated in reproductive diseases such as miscarriage and polycystic ovary syndrome (PCOS). Abnormal KISS1R activity is associated with abnormal puberty, infertility, endometriosis, and hormone-dependent tumors. The KISS1 receptor (KISS1R, also called GPR54), a G-protein-coupled receptor (GPCR), acts (through phospholipase C) to increase intracellular inositol trisphosphate and then release intracellular calcium stores. Cell-based KISS1R-HEK293 assay is using HEK293 cells that have been genetically engineered to express the human KISS1R, which activity can be measured by calcium signaling. A compound/drug can activate (agonist) KISS1R that can be monitored by levels of intracellular calcium.
KISS1R-HEK293 cells developed by Codex Corp contain human KISS1R gene, which was stably integrated into HEK 293 cells. The compound activation can be detected by fluorescence intensity via calcium flux assay. This cell line has been used to screen the Tox21 10K compound library to identify agonists of KISS1R.
KISS1R-Hek293 cells were dispensed at 1500 cells/4uL/well in 1536-well black wall/clear bottom plates using a multidrop dispenser. After the assay plates were incubated at a 37 C/5% CO2 incubator for 18 hours, 4 microL of Calcium Dye Solution was added to each well. The plates were incubated at 37 C for 1 hour. And then 23 nL of compounds dissolved in DMSO, positive controls, or DMSO only was transferred to the assay plate by a pin tool station. The fluorescence intensity in the plates was measured using FDSS 7000EX kinetic plate reader with a filter set of Ex/Em=480/540 for 3 min at 1 sec intervals. Each test compound was measured at 15 concentrations and in triplicates.
(In general: A change in cytosolic calcium serves as a functional read-out for many receptors and channels.)
For the compound `O=C(O)c1cccnc1Nc1cccc(C(F)(F)F)c1`, the “activation” value is 0.012% [at 35.3 µM] (inactive).
Turning to `O=C(Nc1cccc(Cl)c1)OCC#CCCl`, the “activation” value was -1.55% (inactive).
Take `CN(C)CCCN1c2ccccc2Sc2ccc(C(F)(F)F)cc21`: the “activation” value is 1.28% [at 35.3 µM] (inactive).
As for `O=C(CN1CCNCC1)NC1CCCCC1`, the “activation” value was -0.257% [at 35.3 µM] (inactive).
Still for that read-out and setting: the result for `c1cc2ccc3ccc4ccc5cccc6c(c1)c2c3c4c56` reads 0.0535% [at 2.72 µM] (inactive).
`C/C(=C\c1ccc(C(=O)O)cc1)c1ccc2c(c1)C(C)(C)CCC2(C)C`: the “activation” value is -2.78% [at 35.3 µM] (inactive).
The same measure, in the same setting: the result for `OCCN1CCN(CCCN2c3ccccc3Sc3ccc(C(F)(F)F)cc32)CC1` reads 0.546% [at 35.3 µM] (inactive).
For the compound `CC(=O)NCCCS(=O)(=O)O`, the Potency is 11.9 µM (active).
On to `CCCCCCOc1ccccc1C(N)=O`, for which the “activation” value is 6.08% [at 35.3 µM] (inactive).
For the compound `COc1cc2nc(N3CCN(C(=O)C4COc5ccccc5O4)CC3)nc(N)c2cc1OC` (stereo not given), the “activation” value is -2.16% [at 35.3 µM] (inactive).
On the same count and under the same terms, the result for `O=C1c2c(O)ccc(O)c2C(=O)c2c(NCCNCCO)ccc(NCCNCCO)c21` reads -0.0403% [at 35.3 µM] (inactive); that for `CCCCCCCC/C=C\CCCCCCCC(=O)OC(CO)CO`, 1.21% (inactive).
Consider `C[C@H](CCC(=O)O)[C@H]1CC[C@H]2[C@@H]3CC[C@@H]4C[C@H](O)CC[C@]4(C)[C@H]3CC[C@]12C`, for which the Potency entry is “inactive”.
On to `C=C(C)[C@@H]1CC=C(C)C(=O)C1`, for which the “activation” value is -1.06% (inactive).
As for `CCOC(=O)COc1ccc2c(C)c(CCN(CC)CC)c(=O)oc2c1Cl`, the “activation” value is -0.81% [at 35.3 µM] (inactive).
Turning to `CCCCCCCC/C=C\CCCCCCCC(=O)N(C)CC(=O)O`, the “activation” value was 3.74% (inactive).
Take `CC1C2CC(CC2C2CCCC(O)C2)C1(C)C` (stereo not given): the “activation” value is 6.88% (inactive).
On to `C[C@H]1[C@@H](c2ccccc2)NC(=O)N1C`, for which the “activation” value is 1.58% (inactive).
For `CC(=O)CCc1ccc(OC(C)=O)cc1`, the “activation” value was -0.805% (inactive).
`CC1=CC(=O)CCC1`: the “activation” value was 0.11% (inactive).
On to `Cc1onc(-c2ccccc2Cl)c1C(=O)N[C@@H]1C(=O)N2[C@@H]1SC(C)(C)[C@@H]2C(=O)O`, for which the “activation” value was -0.0941% [at 35.3 µM] (inactive).
Take `CCN(CC)CC1CCCCN1CC(=O)N1c2ccccc2C(=O)Nc2cccnc21` (stereo not given): the “activation” value is 1.55% [at 35.3 µM] (inactive).
For the compound `NC(=O)c1ccccc1`, the “activation” value was 0.921% (inactive).
Still for that read-out and setting: next, `c1ccc2sc(SN3CCOCC3)nc2c1`: -0.0724% [at 35.3 µM] (inactive); `COc1ccc(C(=O)c2ccc(C)cc2)c(O)c1`: -0.714% (inactive).
In the case of `CNC(=S)NC`, the “activation” value is 0.76% (inactive).
As for `CCOC(=O)CC(=O)c1ccccc1`, the “activation” value was -8.34% (inactive).
Regarding `COc1cc(C(C)(C)C)c(O)c(C(C)(C)C)c1`, the “activation” value is 8.68% (inactive).
Regarding `C[C@H]1O[C@@H](O[C@H]2CC[C@@]3(C)[C@H](CC[C@@H]4[C@@H]3C[C@@H](O)[C@]3(C)[C@@H](C5=CC(=O)OC5)CC[C@]43O)C2)C[C@H](O)[C@@H]1O[C@H]1C[C@H](O)[C@H](O[C@H]2C[C@H](O)[C@H](O[C@@H]3O[C@H](CO)[C@@H](O)[C@H](O)[C@H]3O)[C@@H](C)O2)[C@@H](C)O1`, the “activation” value is -1.18% [at 35.3 µM] (inactive).
`CC(C)(C)CC(C)(C)c1ccc(O)c(Cc2ccc(Cl)cc2Cl)c1`: the “activation” value was 3.98% [at 35.3 µM] (inactive).
Regarding `FB(F)F`, the “activation” value is 1.77% (inactive).
Turning to `CCc1cccc(N(C)C(N)=Nc2cccc3ccccc23)c1`, the “activation” value is -0.238% [at 35.3 µM] (inactive).
Same read-out and setting: next, `CC(CO)(CO)[N+](=O)[O-]`: 0.43% (inactive); `Cc1nc(-c2ccccn2)ncc1C(=O)Nn1cc(C)c2cc(F)ccc21`: -0.404% (inactive).
Same read-out and setting: next, `CCCCNCCCC`: 2.41% (inactive).
As for `CCCC(=O)O[C@]1(C(=O)CO)CC[C@H]2[C@@H]3CCC4=CC(=O)CC[C@]4(C)[C@H]3[C@@H](O)C[C@@]21C`, the “activation” value is -0.282% [at 35.3 µM] (inactive).
On to `CCCC/C=C/CCCCO`, for which the “activation” value was 0.171% (inactive).
On the same count and under the same terms, the result for `O=Cc1ccccc1Cl` reads -1.85% (inactive).
Still for that read-out and setting: the result for `O=C(O)COc1nn(Cc2ccccc2)c2ccccc12` reads 8.31% [at 35.3 µM] (inactive); that for `O=C(Nc1ccccc1)c1cc(Cl)ccc1O`, 5.84% (inactive).
